From PubChem BioAssay AID602314 (ICCB-Longwood Screening Facility, Harvard Medical School, 2012) come the findings set out here.

What is called inhibition is the change of the read-out against control, counted positive when it falls.

About 110 (0.13%) of roughly 84,000 compounds were called active. Cut-off read from the data, not from the text of the source: active = inhibition above about 30% (passing the limit was not always enough); inactive = the rest. For the sample, actives were picked, then their nearest neighbours and some compounds at random.

The assay has as its system MgrA (MarR family transcriptional regulator), Staphylococcus aureus Newman. Put plainly: S. aureus MgrA activity modulators, primary screen, biochemical, S. aureus Newman, fluorescence polarization (AID 602314).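 Note: 0% = protein plus DNA without compound and 100% = DNA alone without protein; higher means less MgrA bound to DNA so lower polarization.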 The conditions noted are these: MgrA-DNA binding, active compounds read high, concentration not given here. Background: Polarisation of emitted light reports the rotation of a fluorescent probe.
As to `O=C(O)COc1ccc(NC(=O)c2ccccc2F)cc1`, the inhibition is -2.2% (inactive).

With `Cn1c(SCC(=O)Nc2ccc(C(F)(F)F)cc2)nnc1-c1ccc2nonc2c1`, the inhibition was -0.1% (inactive).

On to `c1ccc(NC2CCCCC2)cc1`, for which the inhibition was -1.2% (inactive).

For the molecule `CC(=O)Oc1ccc(C2NC(C(=O)O)CS2)cc1` (stereo unspecified), the inhibition is -3.3% (inactive).

Regarding `O=[N+]([O-])c1ccc(Oc2cccc(Cl)c2)nc1`, the inhibition is -0.6% (inactive).

On to `CCCc1c(C)nc2c(C)cccc2c1SCCC(=O)O`, for which the inhibition was 0% (inactive).

For the molecule `O=C(c1ccc(Br)cc1)c1cc2cc(Br)cc(Br)c2o1`, the inhibition was 1.1% (inactive).

With `O=c1oc(Nc2ccc(C(F)(F)F)cc2)nc2ccccc12`, the inhibition is 0.2% (inactive).

As for `COCCn1c(N)cc(=O)[nH]c1=S`, the inhibition is 0.65% (inactive).

Turning to `Cc1onc(-c2ccccc2)c1C(=O)N=C(N)c1ccc(Cl)cc1`, the inhibition is -1.9% (inactive).

As to `CC(=O)N1N=C(c2c(-c3ccccc3)c3cc(Cl)ccc3[nH]c2=O)CC1c1cccc(Br)c1` (stereo unspecified), the inhibition was -1.4% (inactive).

With `CC1CN(S(=O)(=O)c2ccc3c4c(cccc24)C(=O)N3)CC(C)O1` (stereo unspecified), the inhibition was 0.25% (inactive).

On to `O=C1CCCN1c1ccc(OC(F)(F)F)cc1`, for which the inhibition is -1.5% (inactive).

Regarding `O=C(Nc1cccc2ccccc12)NC1CC1`, the inhibition is 1.3% (inactive).

For the molecule `C=CCNC(=O)c1ccc2nc(-c3ccco3)c(-c3ccco3)nc2c1`, the inhibition is 59.2% (active).

Turning to `Cc1[nH]ncc1-c1ccccc1`, the inhibition is -1.4% (inactive).

Turning to `COc1ccccc1N1C(=O)C(=Cc2ccco2)C(=O)N(c2ccccc2OC)C1=O`, the inhibition was 2.2% (inactive).

On to `O=S(=O)(c1ccc(Cl)cc1)N1CCCN(Cc2ccc(Cl)cc2Cl)CC1`, for which the inhibition was 1% (inactive).

In the case of `O=C(c1ccc(F)cc1)c1c[nH]c(C(=O)NCc2ccc(F)cc2)c1`, the inhibition was -2.05% (inactive).

Consider `CC(C)=CC(=O)Nc1nc2ccc(C)cc2s1`, for which the inhibition was 5.35% (inactive).

On to `COC(=O)COc1ccccc1C#N`, for which the inhibition was 0.4% (inactive).

With `CCOC(=O)c1sc(NC(=O)c2sc3ccccc3c2Cl)nc1-c1ccccc1`, the inhibition was -3.1% (inactive).

As to `Cc1nc2ccc(C(=O)OCCC(F)(F)F)cc2[nH]1`, the inhibition is -0.25% (inactive).

As for `CC(C)(C)c1c[n+](-c2ccccc2)c2n1CCS2`, the inhibition is 0.1% (inactive).

In the case of `CN1C(=O)C2N=NN(c3ccccc3)C2C1=O` (stereo unspecified), the inhibition was 1.8% (inactive).

As to `CC(C)(C)c1ccc(NC(=O)COC(=O)c2ccc(F)cc2F)cc1`, the inhibition is 4.8% (inactive).

As for `CCN(CC)CCCN1C(=O)C2C3C=CC(C2C1=O)C1C2C(=O)N(CCCN(CC)CC)C(=O)C2C31` (stereo unspecified), the inhibition was 0.8% (inactive).

Consider `Cn1nnc(NC(=O)COc2ccccc2)n1`, for which the inhibition was -1.4% (inactive).

Take `CCOC(=O)C1CCCN(c2c3c(nc4cc(-c5ccc(C)cc5)nn24)CCC3)C1` (stereo unspecified): the inhibition was -2.15% (inactive).

Consider `Cc1ccc(C(=O)OCC2OC(C#N)CC2OC(=O)c2ccc(C)cc2)cc1` (stereo unspecified), for which the inhibition was -3.65% (inactive).

For the molecule `CSc1ncc(C(N)=O)c(N)n1`, the inhibition was -4% (inactive).

With `CCSc1nnc2c(n1)OC(c1cccc(OC)c1)Nc1ccccc1-2` (stereo unspecified), the inhibition was -1.3% (inactive).

Regarding `O=C1/C(=C\c2cccs2)SC(=S)N1CCCC(=O)N1CCCc2ccccc21`, the inhibition was 2.75% (inactive).

Regarding `CN(C(=O)CSc1nncc(=O)[nH]1)c1ccccc1`, the inhibition is -1.65% (inactive).

As for `CSc1ncc(Br)c(C(=O)O)n1`, the inhibition is -4.9% (inactive).

Turning to `Cc1cccc(NC(=O)c2cn(-c3ccccc3)nc2-c2cccnc2)c1`, the inhibition is -3% (inactive).

Turning to `COc1cccc(CNn2cn[nH]c2=S)c1OCc1ccccc1`, the inhibition was 0.8% (inactive).

In the case of `COc1ccc(CC(NC(C)=O)C(=O)O)c(Cl)c1OC` (stereo unspecified), the inhibition was -0.7% (inactive).

With `N=Cc1c(O)n(-c2ccccc2)c2ccccc12`, the inhibition is 4.8% (inactive).

`N=C1/C(=C/c2ccc(SCc3ccccc3)o2)C(=O)N=C2SC=CN12`: the inhibition was 1.55% (inactive).

Regarding `OCC(O)CN(c1ccccc1)c1ccccc1` (stereo unspecified), the inhibition is -1.8% (inactive).

In the case of `CCOC(=O)c1ccc(NC(=O)CC2C(=O)N(c3ccc(F)cc3)C(=O)N2Cc2cccs2)cc1` (stereo unspecified), the inhibition was -1.9% (inactive).

For the molecule `COc1ccc(N=Cc2nc(-c3ccccc3Br)oc2O)c([N+](=O)[O-])c1`, the inhibition is 4.2% (inactive).

Turning to `Cc1ccc(-c2nn(CCC(=O)NCCN3CCOCC3)c(=O)c3ccccc23)cc1`, the inhibition was 0.2% (inactive).

Take `CCN(CC)C(=O)Cc1cc(OC)c(OC)cc1Br`: the inhibition was 3.35% (inactive).

On to `Cc1ccc2sc(-c3ccc(NC(=O)C(C)C)cc3)nc2c1`, for which the inhibition was -2.5% (inactive).

As for `COc1cccc2c1NC(c1cccc(Cl)c1Cl)C1CC=CC21` (stereo unspecified), the inhibition is -1.1% (inactive).

With `CC(C)C(=O)N=C1SC2CS(=O)(=O)CC2N1CCc1ccccc1` (stereo unspecified), the inhibition was 0.45% (inactive).

Turning to `CCN1CCCc2cc(CN(CCN3CCOCC3)C(=S)Nc3c(C)cc(C)cc3C)ccc21`, the inhibition is 4.95% (inactive).

As to `O=S(=O)(c1ccc(Br)s1)N1CCCC1`, the inhibition was 2.65% (inactive).

Take `Cn1c(SCC(=O)NCc2ccc(Cl)cc2)nnc1-c1ccc(Cl)cc1`: the inhibition is -0.25% (inactive).

On to `O=c1c2c3c(sc2ncn1Cc1nn[nH]n1)CCCC3`, for which the inhibition is -0.2% (inactive).

As to `COc1cccc(O)c1C(=O)NCC(=O)O`, the inhibition is -1.1% (inactive).

Regarding `c1ccc(CNC2C3CC4CC(C3)CC2C4)nc1` (stereo unspecified), the inhibition was -6% (inactive).

Take `COc1cc(C2C3=C(CC(C)(C)CC3=O)OC3=C2C(=O)CC(C)(C)C3)c(Br)cc1OCC(=O)O`: the inhibition was 3.4% (inactive).

On to `COc1ccc(Nc2nc(Cl)nc(NCCN3CCOCC3)n2)c(OC)c1`, for which the inhibition is 0.3% (inactive).

Take `Cc1ccc2c(c1)NC(c1cc(Cl)cc(Cl)c1O)c1cccn1-2` (stereo unspecified): the inhibition was 0.6% (inactive).

As for `COC(=O)c1cccnc1NC(=S)NC(C)C`, the inhibition was 3.15% (inactive).

In the case of `CCOC(=O)c1sc(SC)c2c1CC(c1ccc(C)cc1)CC2=O` (stereo unspecified), the inhibition is -0.2% (inactive).

Take `CCOC(=O)c1cccn1-c1ncc(C(F)(F)F)cc1Cl`: the inhibition was -1.2% (inactive).

For the molecule `C=CCNC(=O)c1ccc(OCC=C)cc1`, the inhibition is 0.4% (inactive).

With `CCCn1nnnc1NC(=S)NC(=O)c1cc2ccccc2o1`, the inhibition was 3.35% (inactive).

For the molecule `CCN(C(=O)c1cccs1)c1cccc2ccccc12`, the inhibition is -1.8% (inactive).

On to `CC[n+]1c(C)n(-c2ccccc2)c2ccc(N)cc21`, for which the inhibition was 1.45% (inactive).

Take `CCOC(=O)N1CCN(Cc2nc3c(c(=O)n(C)c(=O)n3C)n2CC)CC1`: the inhibition is 6.15% (inactive).

As to `COc1cccc(C(=O)Nc2ccccc2Cl)c1`, the inhibition was -5.8% (inactive).

For the molecule `O=C(Nc1ccccc1C(=O)N1CCCC1)Oc1ccccc1`, the inhibition was -0.95% (inactive).

With `CSC(=Nc1ccccc1F)Nc1ccccc1F`, the inhibition was -2.5% (inactive).

As to `O=c1[nH]nc(-c2ccccc2)[nH]1`, the inhibition is -1.6% (inactive).

In the case of `S=C(Nc1ccc2[nH]ccc2c1)NC1CC2C=CC1C2` (stereo unspecified), the inhibition is -0.05% (inactive).

Take `O=C1CSC(=S)N1c1ccc(Oc2ccc(Cl)cc2)cc1`: the inhibition is -2.4% (inactive).

`Cc1c(CN2CCCCC2)c(O)n(CCO)c(=O)c1C#N`: the inhibition is -3.25% (inactive).

For the molecule `CC/C(=N\OC(=O)c1cccs1)c1ccc(-c2ccccc2F)cc1`, the inhibition is 4.4% (inactive).

As for `CC1=C(C(=O)OCCOC(C)C)C(c2ccccc2OCc2ccccc2)NC(=O)N1` (stereo unspecified), the inhibition is -4.9% (inactive).

Consider `CC12CC[C@H](CC1=O)C2(C)C`, for which the inhibition was 0.7% (inactive).

Turning to `C=CCNC(=O)c1cc(Br)cs1`, the inhibition was 0.6% (inactive).

For `NC(=O)c1sccc1NS(=O)(=O)c1ccc(Cl)c(Cl)c1`, the inhibition was 2.05% (inactive).

With `CSc1n[nH]c(-c2ccc(Cl)cc2)c1C#N`, the inhibition was -2.1% (inactive).

Take `O=C(Nc1ccccc1-c1nc2ccccc2[nH]1)c1ccccc1Br`: the inhibition was -2.6% (inactive).

With `CCN(CC)C(=O)CSc1nc2ccccc2cc1C`, the inhibition is 0.6% (inactive).

For the molecule `Nc1ccccc1C(=O)Nc1ccc(Cl)cc1`, the inhibition was -1.3% (inactive).

Consider `Cc1nnc(SCc2ccc(C#N)cc2)s1`, for which the inhibition was 0.7% (inactive).

For the molecule `NCC1(N2CCCCC2)CCCCC1`, the inhibition is -1.35% (inactive).

With `N#CC(=C1C(=O)c2ccccc2C1=O)c1nc2ccccc2[nH]1`, the inhibition was 59.7% (active).

Regarding `O=C1C(Nc2ccc(O)cc2)=C(n2nnc3ccccc32)C(=O)c2ccccc21`, the inhibition was -0.3% (inactive).

`Cc1ccc(-c2noc(CN(C)C(=O)Nc3ccc(Cl)cc3)n2)cc1`: the inhibition is 0.05% (inactive).

Regarding `Cn1cnnc1SCc1ccc(Cl)cc1`, the inhibition is -1.45% (inactive).

On to `CSc1ncnc2sc(-c3ccccc3)cc12`, for which the inhibition is 0.75% (inactive).

Consider `O=C(c1cc(-c2ccccc2)c(C(F)(F)F)s1)N1CCCC1`, for which the inhibition is -2.9% (inactive).

Turning to `O=c1[nH]c2ccccc2c(=O)n1NS(=O)(=O)c1ccc2ccccc2c1`, the inhibition is 1.35% (inactive).

As to `FC(F)(F)c1cccc(CSc2ncn[nH]2)c1`, the inhibition was -0.7% (inactive).

With `Cc1ccc(-c2nn(CCC(=O)Nc3cccc(C(F)(F)F)c3)c(=O)c3ccccc23)cc1`, the inhibition is 0.65% (inactive).

Turning to `Cc1ccc(Nc2cc([Se]c3ccccc3)c(N)c3c2C(=O)c2ccccc2C3=O)cc1`, the inhibition was -3.2% (inactive).

`Cc1cccc(CN2C(=O)CSc3nc(C)cc(C)c32)c1`: the inhibition was -0.45% (inactive).

`O=C(NN=c1c(=O)c2ccccc2c1=O)c1ccncc1`: the inhibition is 1.9% (inactive).

As to `COC(=O)c1ccc(C2NN=C(c3ccccc3)S2)cc1` (stereo unspecified), the inhibition was 2.7% (inactive).

Consider `Oc1[nH]c2ccccc2c1C=NCCC1=CCCCC1`, for which the inhibition was 5.65% (inactive).

For `COC(=O)c1sc(-c2ccc(Cl)cc2)cc1NC(=O)c1ccc2nsnc2c1`, the inhibition was -0.8% (inactive).

Take `NC(=S)C1(c2ccc(Cl)cc2Cl)CC1`: the inhibition is -0.5% (inactive).

With `N#CCCN(C1CCCCC1)S(=O)(=O)c1ccc(Br)cc1`, the inhibition was -0.95% (inactive).

Turning to `CN(C)c1ncnc2nc[nH]c12`, the inhibition is 0.75% (inactive).
